# The full list was thinned out, with the strongest signals kept by preference.
# Key:
# Test in all cases: glycan array binding signal (z-score within array); higher = stronger binding
# Conditions in all cases: glycan notation: IUPAC condensed, linker removed
# [1] = biological target: Fuc(a1-2)Gal
# Summary of the method: (§1)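 Glycan array data came from 3228 arrays in the Consortium for Functional Glycomics database, and only arrays with an available protein sequence were kept. Glycan names were put into IUPAC-condensed notation, and columns mapping to the same glycan were averaged. The binding signal is a within-array Z-score, averaged across arrays of one protein sequence run at different concentrations or buffers and across linkers. A negative Z-score can be read as non-binding.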
# [2] = biological target: Fuc(a1-2)Gal(b1-4)GlcNAc(b1-2)Man(a1-3)[Fuc(a1-2)Gal(b1-4)GlcNAc(b1-2)Man(a1-6)]Man(b1-4)GlcNAc(b1-4)[Fuc(a1-6)]GlcNAc
# Summary of the method: as §1
# [3] = biological target: Fuc(a1-2)Gal(b1-4)GlcNAc(b1-6)GalNAc
# Summary of the method: as §1
# [4] = biological target: Fuc(a1-2)Gal(b1-4)[Fuc(a1-3)]GlcNAc(b1-3)Gal(b1-4)[Fuc(a1-3)]GlcNAc(b1-3)Gal(b1-4)[Fuc(a1-3)]GlcNAc
# Summary of the method: as §1
# [5] = biological target: Fuc(a1-2)Gal6S(b1-3)GlcNAc6S
# Summary of the method: as §1
# [6] = biological target: Fuc(a1-2)[Gal(a1-3)]Gal(b1-3)GlcNAc
# Summary of the method: as §1
# [7] = biological target: Fuc(a1-2)[Gal(a1-3)]Gal(b1-4)GlcNAc
# Summary of the method: as §1
# [8] = biological target: Fuc(a1-2)[Gal(a1-3)]Gal(b1-4)GlcNAc(b1-2)Man(a1-3)[Fuc(a1-2)[Gal(a1-3)]Gal(b1-4)GlcNAc(b1-2)Man(a1-6)]Man(b1-4)GlcNAc(b1-4)[Fuc(a1-6)]GlcNAc
# Summary of the method: as §1
# [9] = biological target: Fuc(a1-2)[GalNAc(a1-3)]Gal(b1-4)GlcNAc(b1-2)Man(a1-3)[Fuc(a1-2)[GalNAc(a1-3)]Gal(b1-4)GlcNAc(b1-2)Man(a1-6)]Man(b1-4)GlcNAc(b1-4)GlcNAc
# Summary of the method: as §1
# [10] = biological target: Fuc(a1-3)[Gal(b1-4)]GlcNAc(b1-6)[Gal(b1-3)GlcNAc(b1-3)]Gal(b1-4)Glc
# Summary of the method: as §1
# [11] = biological target: Gal(a1-3)Gal(b1-4)GlcNAc(b1-2)Man(a1-3)[Gal(a1-3)Gal(b1-4)GlcNAc(b1-2)Man(a1-6)]Man(b1-4)GlcNAc(b1-4)GlcNAc
# Summary of the method: as §1
# [12] = biological target: Gal(a1-3)Gal(b1-4)GlcNAc(b1-3)GalNAc
# Summary of the method: as §1
# [13] = biological target: Gal(b1-2)Gal
# Summary of the method: as §1
# [14] = biological target: Gal(b1-3)Gal
# Summary of the method: as §1
# [15] = biological target: Gal(b1-3)GlcNAc
# Summary of the method: as §1
# [16] = biological target: Gal(b1-3)GlcNAc(b1-3)Gal(b1-4)GlcNAc
# Summary of the method: as §1
# [17] = biological target: Gal(b1-3)GlcNAc(b1-3)Gal(b1-4)GlcNAc(b1-3)Gal(b1-4)GlcNAc(b1-2)[Gal(b1-3)GlcNAc(b1-3)Gal(b1-4)GlcNAc(b1-3)Gal(b1-4)GlcNAc(b1-6)]Man(a1-6)[Gal(b1-3)GlcNAc(b1-3)Gal(b1-4)GlcNAc(b1-3)Gal(b1-4)GlcNAc(b1-2)Man(a1-3)]Man(b1-4)GlcNAc(b1-4)[Fuc(a1-6)]GlcNAc
# Summary of the method: as §1
# [18] = biological target: Gal(b1-3)[Fuc(a1-4)]GlcNAc
# Summary of the method: as §1
# [19] = biological target: Gal(b1-3)[Fuc(a1-4)]GlcNAc(b1-2)Man
# Summary of the method: as §1
# [20] = biological target: Gal(b1-3)[GlcNAc(b1-6)]GalNAc
# Summary of the method: as §1
# [21] = biological target: Gal(b1-4)GlcNAc
# Summary of the method: as §1
# [22] = biological target: Gal(b1-4)GlcNAc(b1-2)Man(a1-3)[GlcNAc(b1-4)][Gal(b1-4)GlcNAc(b1-2)Man(a1-6)]Man(b1-4)GlcNAc(b1-4)GlcNAc
# Summary of the method: as §1
# [23] = biological target: Gal(b1-4)GlcNAc(b1-2)[Gal(b1-4)GlcNAc(b1-4)]Man(a1-3)[Gal(b1-4)GlcNAc(b1-2)[Gal(b1-4)GlcNAc(b1-6)]Man(a1-6)]Man(b1-4)GlcNAc(b1-4)GlcNAc
# Summary of the method: as §1
# [24] = biological target: Gal(b1-4)GlcNAc(b1-3)Gal(b1-4)Glc
# Summary of the method: as §1
# [25] = biological target: Gal(b1-4)GlcNAc(b1-3)Gal(b1-4)GlcNAc(b1-3)[Gal(b1-4)GlcNAc(b1-3)Gal(b1-4)GlcNAc(b1-6)]GalNAc
# Summary of the method: as §1
# [26] = biological target: Gal(b1-4)GlcNAc(b1-3)GalNAc
# Summary of the method: as §1
# [27] = biological target: Gal3S(b1-3)GalNAc
# Summary of the method: as §1
binder,measurement,setting,value
"Tp0751, 83732 (protein) MSYYHHHHHHLESTSLYKKAGFQHGHVPPRRIPPHDTFGALPTAALPSNARDTAAHPSDTADNTSGSSTTTDPRSHGNAPPAPVGGAAQTHTQPPVQTAMRIALWNRATHGEQGALQHLLAGLWIQTEISPNSGDIHPLLFFDREHAEITFSRASVQEIFLVDSAHTHRKTVSFLTRNTAISSIRRRLEVTFESHEVIHVRAVEDVARLKIGSTSMWDGQYTRYHAGPASAPSP",glycan array binding signal (z-score),[1],-0.265
same,glycan array binding signal (z-score),[2],1.64
same,glycan array binding signal (z-score),[3],-0.071
same,glycan array binding signal (z-score),[4],0.013
same,glycan array binding signal (z-score),[5],1.11
same,glycan array binding signal (z-score),[6],1.77
same,glycan array binding signal (z-score),[7],0.066
same,glycan array binding signal (z-score),[8],-0.276
same,glycan array binding signal (z-score),[9],0.638
same,glycan array binding signal (z-score),[10],0.413
same,glycan array binding signal (z-score),[11],0.262
same,glycan array binding signal (z-score),[12],-0.025
same,glycan array binding signal (z-score),[13],2.31
same,glycan array binding signal (z-score),[14],0.017
same,glycan array binding signal (z-score),[15],-0.323
same,glycan array binding signal (z-score),[16],-0.382
same,glycan array binding signal (z-score),[17],-0.07
same,glycan array binding signal (z-score),[18],-0.004
same,glycan array binding signal (z-score),[19],-0.163
same,glycan array binding signal (z-score),[20],-0.373
same,glycan array binding signal (z-score),[21],0.21
same,glycan array binding signal (z-score),[22],-0.493
same,glycan array binding signal (z-score),[23],0.31
same,glycan array binding signal (z-score),[24],-0.441
same,glycan array binding signal (z-score),[25],1.78
same,glycan array binding signal (z-score),[26],-0.427
same,glycan array binding signal (z-score),[27],3.13
